From PubChem BioAssay (Tox21)
Where “and” joins values, the source holds several entries; their conditions need not be identical. Identical values can stand only once. Records with an inconclusive call do not appear. Where a call stands in place of a potency, no number is given. More than one record can exist for a structure, and the calls need not agree. Calls of active or inactive are those of the source. The call rests on the fitted dose curve; in most records, active means well fitted curve in the direction sought with a large enough effect in the repeat runs; inconclusive means weak or mixed curves; inactive means no such curve, though single readings can be large; an effect the other way counts as inactive or inconclusive.

assay: A CellTox Green Cytotoxicity Assay to monitor cytotoxicity in HepG2 cells - 16 hour (AID 1224876); details: CellTox Green fluorescence; series mostly up to 76.8 µM; further: nearly all actives have a fitted effect of over 45% in size
Outline: (§1)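 Nonlytic assay: viable cells exclude the dye, so fluorescence scales with cell death. HepG2 at 600 cells/well, compounds added after 5 h, signal read across 40 h.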
Potency means the concentration at half of the fitted maximal effect.

Structure (SMILES)	Potency
Cc1ccc(-c2c(Cl)nc(C#N)n2S(=O)(=O)N(C)C)cc1	inactive
CCCN(CC1CC1)c1c([N+](=O)[O-])cc(C(F)(F)F)cc1[N+](=O)[O-]	inactive
COc1cc(CC(C)N)cc2c1OCO2 (stereo not given)	inactive
CCCN(CCCl)c1c([N+](=O)[O-])cc(C(F)(F)F)cc1[N+](=O)[O-]	inactive
CCOP(=S)(OCC)SCn1nnc2ccccc2c1=O	inactive
CN1C(=O)C(O)N=C(c2ccccc2)c2cc(Cl)ccc21 (stereo not given)	inactive
CCN(C)N=O	inactive
C(=NC1CCCCC1)=NC1CCCCC1	inactive
CC(C)O.CC(C)O.OCCN(CCO)CCO.OCCN(CCO)CCO.[Ti]	inactive
O=Cc1ccc2c(c1)OCO2	inactive
CCOC(=O)CBr	inactive
Cc1ccccc1C(=O)Nc1cccc(OC(C)C)c1	inactive
IC(I)=C(I)I	24.5 µM (active)
O=C(Nc1ccccc1)Nc1ccnc(Cl)c1	inactive
Nc1ccc([N+](=O)[O-])cc1[N+](=O)[O-]	inactive
O=C(O)C(F)(F)C(F)(F)C(F)(F)C(F)(F)C(F)(F)C(F)(F)C(F)(F)C(F)(F)C(F)(F)F	inactive
COC(=O)C(Br)CBr (stereo not given)	inactive

Structure (SMILES)	Potency
Clc1ccc(C2(Cn3cncn3)CC(Br)CO2)c(Cl)c1 (stereo not given)	inactive
[CH3][Sn]([CH3])([Cl])[Cl]	inactive
O=[N+]([O-])c1ccccc1CCl	inactive
COC(=O)C(C)N(C(=O)Cc1ccccc1)c1c(C)cccc1C (stereo not given)	inactive
C=CC(=O)OCCCCO	inactive
CCOP(=O)(OCC)O/C(=C/Cl)c1ccc(Cl)cc1Cl	inactive
II	38.9 µM (active)
CCOP(=O)(OCC)Oc1ccc([N+](=O)[O-])cc1	inactive
C=CC(=O)OCC(C)O (stereo not given)	inactive
CN(C)c1ccc(N(C)C)cc1	inactive
CC(C)=CCOc1c2occc2cc2ccc(=O)oc12	inactive
c1ccc(CN2CCNCC2)cc1	inactive
O=C(CCl)c1ccc(Cl)cc1Cl	inactive and 23.9 µM (active)
COCCOCCO	inactive
C/C(=C\c1ccccc1)[N+](=O)[O-]	inactive
CC1(C)[C@H](C=C(Cl)Cl)[C@@H]1C(=O)O[C@@H](C#N)c1cccc(Oc2ccccc2)c1	inactive
CO/N=C(/C(=O)OC)c1ccccc1COc1ccccc1C	inactive

assay: qHTS RealTime-Glo MT Cell Viability Assay in HepG2 cells - 32 hour (AID 1224877); details: RealTime-Glo luminescence; series mostly up to 76.8 µM; further: nearly all actives have a fitted effect of over 55% in size
Outline: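 qHTS, HepG2, 600 cells/well, RealTime-Glo (NanoLuc + prosubstrate) added with cells; 5 h preincubation; DMSO compound addition; 37 C; luminescence at 0/8/16/24/32/40 h.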

Structure (SMILES)	Potency
Cc1ccc(-c2c(Cl)nc(C#N)n2S(=O)(=O)N(C)C)cc1	inactive
CCCN(CC1CC1)c1c([N+](=O)[O-])cc(C(F)(F)F)cc1[N+](=O)[O-]	inactive
COc1cc(CC(C)N)cc2c1OCO2 (stereo not given)	inactive
O=C(O)CC(Cl)C(=O)O (stereo not given)	inactive
CCCN(CCCl)c1c([N+](=O)[O-])cc(C(F)(F)F)cc1[N+](=O)[O-]	inactive
CCOP(=S)(OCC)SCn1nnc2ccccc2c1=O	inactive
CN1C(=O)C(O)N=C(c2ccccc2)c2cc(Cl)ccc21 (stereo not given)	inactive
CCN(C)N=O	inactive
C(=NC1CCCCC1)=NC1CCCCC1	12.4 µM (active) and 12.3 µM (active)
CC(C)O.CC(C)O.OCCN(CCO)CCO.OCCN(CCO)CCO.[Ti]	inactive
O=Cc1ccc2c(c1)OCO2	inactive
CCOC(=O)CBr	inactive
Cc1ccccc1C(=O)Nc1cccc(OC(C)C)c1	inactive
IC(I)=C(I)I	0.436 µM (active)
O=C(Nc1ccccc1)Nc1ccnc(Cl)c1	inactive
Nc1ccc([N+](=O)[O-])cc1[N+](=O)[O-]	inactive
O=C(O)C(F)(F)C(F)(F)C(F)(F)C(F)(F)C(F)(F)C(F)(F)C(F)(F)C(F)(F)C(F)(F)F	inactive
COC(=O)C(Br)CBr (stereo not given)	inactive

Structure (SMILES)	Potency
Clc1ccc(C2(Cn3cncn3)CC(Br)CO2)c(Cl)c1 (stereo not given)	inactive
[CH3][Sn]([CH3])([Cl])[Cl]	inactive
O=[N+]([O-])c1ccccc1CCl	inactive
COC(=O)C(C)N(C(=O)Cc1ccccc1)c1c(C)cccc1C (stereo not given)	inactive
C=CC(=O)OCCCCO	inactive
CCOP(=O)(OCC)O/C(=C/Cl)c1ccc(Cl)cc1Cl	inactive
II	7.76 µM (active)
CCOP(=O)(OCC)Oc1ccc([N+](=O)[O-])cc1	inactive
C=CC(=O)OCC(C)O (stereo not given)	inactive
CN(C)c1ccc(N(C)C)cc1	inactive
CC(C)=CCOc1c2occc2cc2ccc(=O)oc12	inactive
c1ccc(CN2CCNCC2)cc1	inactive
O=C(CCl)c1ccc(Cl)cc1Cl	inactive and 21.3 µM (active)
COCCOCCO	inactive
CC1(C)[C@H](C=C(Cl)Cl)[C@@H]1C(=O)O[C@@H](C#N)c1cccc(Oc2ccccc2)c1	inactive
CCC(C)(NC(=O)c1cc(Cl)c(C)c(Cl)c1)C(=O)CCl (stereo not given)	49.3 µM (active)
CO/N=C(/C(=O)OC)c1ccccc1COc1ccccc1C	inactive

assay: A CellTox Green Cytotoxicity Assay to monitor cytotoxicity in HepG2 cells - 24 hour (AID 1224878); details: CellTox Green fluorescence; series mostly up to 76.8 µM; further: nearly all actives have a fitted effect of over 45% in size
Outline: as §1

Structure (SMILES)	Potency
Cc1ccc(-c2c(Cl)nc(C#N)n2S(=O)(=O)N(C)C)cc1	inactive
CCCN(CC1CC1)c1c([N+](=O)[O-])cc(C(F)(F)F)cc1[N+](=O)[O-]	inactive
COc1cc(CC(C)N)cc2c1OCO2 (stereo not given)	inactive
CCCN(CCCl)c1c([N+](=O)[O-])cc(C(F)(F)F)cc1[N+](=O)[O-]	inactive
CCOP(=S)(OCC)SCn1nnc2ccccc2c1=O	inactive
CN1C(=O)C(O)N=C(c2ccccc2)c2cc(Cl)ccc21 (stereo not given)	inactive
CCN(C)N=O	inactive
C(=NC1CCCCC1)=NC1CCCCC1	11 µM (active) and 15.5 µM (active)
CC(C)O.CC(C)O.OCCN(CCO)CCO.OCCN(CCO)CCO.[Ti]	inactive
O=Cc1ccc2c(c1)OCO2	inactive
CCOC(=O)CBr	inactive
Cc1ccccc1C(=O)Nc1cccc(OC(C)C)c1	inactive
IC(I)=C(I)I	19.5 µM (active)
O=C(Nc1ccccc1)Nc1ccnc(Cl)c1	inactive
Nc1ccc([N+](=O)[O-])cc1[N+](=O)[O-]	inactive
O=C(O)C(F)(F)C(F)(F)C(F)(F)C(F)(F)C(F)(F)C(F)(F)C(F)(F)C(F)(F)C(F)(F)F	inactive

Structure (SMILES)	Potency
COC(=O)C(Br)CBr (stereo not given)	inactive
[CH3][Sn]([CH3])([Cl])[Cl]	inactive
O=[N+]([O-])c1ccccc1CCl	inactive
C=CC(=O)OCCCCO	inactive
CCOP(=O)(OCC)O/C(=C/Cl)c1ccc(Cl)cc1Cl	inactive
II	34.7 µM (active)
CCOP(=O)(OCC)Oc1ccc([N+](=O)[O-])cc1	inactive
C=CC(=O)OCC(C)O (stereo not given)	inactive
CN(C)c1ccc(N(C)C)cc1	inactive
CC(C)=CCOc1c2occc2cc2ccc(=O)oc12	inactive
c1ccc(CN2CCNCC2)cc1	inactive
O=C(CCl)c1ccc(Cl)cc1Cl	inactive and 23.9 µM (active)
COCCOCCO	inactive
CC1(C)[C@H](C=C(Cl)Cl)[C@@H]1C(=O)O[C@@H](C#N)c1cccc(Oc2ccccc2)c1	inactive
CO/N=C(/C(=O)OC)c1ccccc1COc1ccccc1C	inactive
